Compound activity from PubChem BioAssay.
An excerpt weighted towards active compounds, which were near 3.7% of everything screened.
RE007 growth inh – less growth of the S. pombe RE007 Vpr strain; S. pombe RE007 Vpr strain, BacTiter-Glo ATP luminescence, 24 h; Potency, µM (top dose mostly 92.2 µM), for inactives: at the highest dose activity change, negative = less growth, most hits filed as inhibitors; 360,000 tested, 0.21% active; active = well fitted falling curve with a large enough effect; inconclusive = small, poorly fitted or top-dose-only effect; inactive = no such curve, though single readings can be large or run the other way; also: nearly all actives have a fitted effect of over 50% in size
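Fission yeast strain RE007, carrying one chromosomally integrated HIV-1 vpr copy, was seeded at OD 0.01 in PMG+AL medium with 23 nL pinned compound. After 24 h at 30 °C and 99% humidity, viability was read by BacTiter-Glo luminescence.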
TbPYK inhibitor – blocks Trypanosoma brucei pyruvate kinase. Q57TT1. TbPYK enzyme, Kinase-Glo Plus ATP luminescence, 45 min. Potency, µM (top dose mostly 76.8 µM), for the others: at the top dose activity, negative = inhibition, usual class: inhibitors. 410,000 tested, 0.12% active. AID 624173; also: nearly all actives have a fitted effect of over 50% in size
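Glycolytic pyruvate kinase of T. brucei was incubated with substrate, test compound and 130 uM ADP for 45 minutes at room temperature. Luminescent Kinase-Glo Plus signal was measured after 10 minutes.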
FMDV antiviral – foot and mouth disease virus antiviral activity; FMDV antiviral cell-based qHTS; Potency, µM (top dose mostly 57.9 µM), inactives show at the highest dose activity change, negative = inhibition, actives largely listed as inhibitors; 410,000 tested, 1.2% active; calls by dose curve; tested in HEK293T cells; also: read-out not given here; nearly all actives have a fitted effect of over 45% in size
Sm TGR block – S. mansoni TGR enzyme inhibition; Q962Y6; purified TGR, DTNB reduction, TNB absorbance 405 nm; Potency, µM (titrated, usually from 114 µM), for inactives: at the top dose activity change, negative = inhibition, hits mostly inhibitors; 360,000 tested, 3% active; also: nearly all actives have a fitted effect of over 60% in size
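Kinetic colorimetric format: TGR-catalysed, NADPH-driven DTNB reduction monitored via TNB absorbance. Enzyme dispensed at 20 nM; compound exposure 15 min at room temperature before reaction start.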
Starred values were filed as active, the others as inactive; ? = inconclusive; · = no result given; [ ] = remark or other dose. Unless noted, calls follow the shape of the dose curve; as a rule, active = well fitted curve in the direction sought with a large enough effect; inconclusive = small, poorly fitted or top-dose-only effect, or another doubt; inactive = no such curve, though single readings can be large; an effect the other way counts as inactive or inconclusive. % is scaled to controls: 0 for no effect and ±100 for the full control effect; potency is read from the fitted curve at half-maximal effect.

SMILES | RE007 growth inh | TbPYK inhibitor | FMDV antiviral | Sm TGR block
CCCCN1C(=O)c2[nH]nc(-c3ccccc3O)c2C1c1cc(Br)c(O)c(OC)c1 (stereo not drawn) | · | -12% | -8% | 56µM*
CCCC(=O)Nc1ccc(C(=O)NCc2ccccc2Cl)cc1 | 18% | -4% | 11% | 3%
NS(=O)(=O)c1ccc(NC(=S)Nc2ccc(C(=O)N3CCCCC3)cc2)cc1 | -8% | 3% | -15% | 45µM*
C[C@]12CC[C@@H]3c4ccc(O)cc4CC[C@H]3[C@@H]1CC[C@@H]2OC(=O)CCC(=O)O | 1%[18.4 µM] | 1% | -14% | 45µM*
CC(=O)C1=C(c2cccc([N+](=O)[O-])c2)N(C(C)=O)n2c(C)nnc2S1 | -3% | -2% | ? | 22µM*
O=C(Nc1ccc2c(c1)OCCO2)c1ccc(Br)c(S(=O)(=O)N2CCOCC2)c1 | 27% | 2% | 18µM* | 12%
CCOc1cccc(CNn2cnnc2)c1OCc1ccccc1Cl | -2% | 0% | ? | -33%
O=C(Nc1ccc(Nc2ccccc2)cc1)C(Cl)Cl | -2% | -12% | 13% | -4%
COC(=O)CN1CCN(C(c2ccccc2)c2ccccc2)CC1 | -11% | -18% | -15% | 45µM*
O=C(N/N=C\c1ccoc1)c1ccco1 | 14% | -2% | 25% | 1%
Cc1cccc(NC2=C(Cl)C(=O)OC2OC(C)C)c1 (stereo not drawn) | 5% | 2% | 8% | -1%
COc1cc(C2C(=O)N(C3CCC(C)CC3)CC(=O)N2CCc2ccc(Cl)cc2)ccc1OC(C)C (stereo not drawn) | · | 3% | -14% | 2%
CC(=O)OC1CC2C(C)(C)C(=O)CC[C@]2(C)C2CC[C@]3(C)C(=CC(=O)OC3c3ccoc3)[C@]12C (stereo partly drawn) | · | · | -5% | ·
COc1ccc(-c2nc(C)c(CCNC(=O)C(=O)Nc3ccccc3C#N)s2)cc1OC | · | 6% | -10% | -6%
CCOc1ccc(/C=C/c2nc(C#N)c(NCc3ccc(OC)cc3)o2)cc1 | · | 6% | -21% | 33%
Cc1c(C(=O)NC2CCCCCC2)sc2ncnc(NCC3CCCO3)c12 (stereo not drawn) | · | · | -9% | ·
O=C1CN(C(=O)c2ccc(S(=O)(=O)N3CCCC3)cc2)C(c2ccc(F)cc2)c2cc(F)ccc2N1 (stereo not drawn) | · | 4% | -14% | 1%
CCOc1ccc(Nc2nc(N)c3ccccc3n2)cc1 | ? | ? | 8.9µM* | -3%
COc1cccc(/C=N/n2c(C3CCCCC3)n[nH]c2=S)c1OC | 8% | 5.6µM* | -12% | -5%
CCOc1ccc(CN(C)C(C)C(=O)Nc2ccc([N+](=O)[O-])cc2Cl)cc1OC (stereo not drawn) | 5% | 2% | 22µM* | 2%
Cn1cccc1/C=C1/C(=O)NC(=S)N(Cc2ccc(F)cc2)C1=O | 0% | ? | 28µM* | 25µM*
COc1ccccc1NC(=O)C1CCN(S(=O)(=O)c2ccc3c(c2)CC(C)N3C(C)=O)CC1 (stereo not drawn) | -7% | -14% | -14% | 7%
CCC(=O)Nc1cccc(C(=O)/C=C/c2cc(Br)ccc2OC)c1 | -15% | -4% | 8.9µM* | ?
Cc1ccc(C)c(NC(=O)C(=O)NCCc2csc(-c3cccc(F)c3)n2)c1 | · | -3% | 7% | -7%
CC(=O)N1CCC[C@@]2(CCN(Cc3ccccc3)C2)C1 | · | -6% | -5% | ·
SMILES | RE007 growth inh | TbPYK inhibitor | FMDV antiviral | Sm TGR block
Cc1ccnc(NC(=O)c2ccc(OCC3CCCO3)cc2)c1 (stereo not drawn) | ? | -20% | 16µM* | -5%
CC(C)(C)OC(=O)CNC(=O)c1[nH]cnc1C(=O)NCCCCCNC(=O)OC(C)(C)C | -8% | -2% | 16µM* | 7%
O=C(C1=C[C@H](c2ccc(Br)cc2)C[C@H](OCCCCO)O1)N1CCN(Cc2ccccc2)CC1 | 1% | 4% | 0% | 35µM*
Cc1ccc(C)c(CN2C[C@H](Sc3nc4ccccc4[nH]3)C[C@H]2C(=O)N2CCCN(C)CC2)c1 | · | · | 10% | ·
COc1ccc(CCN2C(=O)c3cccc4c(C(=O)N5CCCCC5)ccc(c34)C2=O)cc1OC | 12% | -14% | 14µM* | -1%
COc1cccc(CNC(=O)CN2C(=O)CSc3c2c(C)nn3-c2ccccc2)c1OC | · | 2% | 0% | -2%
COc1ccccc1N1CCN(CCCNC(=O)c2cnn(-c3ccccc3)c2C2CCN(C(=O)OC(C)(C)C)CC2)CC1 | · | -8%[15.4 µM] | -8% | 1%
COc1ccc(CNC(=O)C2CCCN(S(=O)(=O)N(C)c3ccc(F)cc3)C2)cc1OC (stereo not drawn) | · | -6% | 13µM* | 7%
CN(C(=O)CSc1nc2ccc(NC(=O)c3ccccc3F)cc2s1)c1ccccc1 | · | 4% | 40µM* | -1%
CCOC(=O)c1ccc2c(c1)N(CC(=O)Nc1ccc(C)cc1C)C(=O)c1ccccc1S2 | · | 2% | -10% | 0%
Cn1cnc([N+](=O)[O-])c1Oc1cccc(O)c1 | -16% | -3% | 40µM* | 32µM*
CCOC(=O)c1ccc(-n2c(CCC(=O)O)ccc2-c2ccccc2)cc1O | · | -6% | -13% | 18µM*
CC(C)C1Cc2c(C#N)c(N)sc(=S)c2CO1 (stereo not drawn) | -1% | -13% | -27% | 10µM*
COCCC(=O)Nc1ccc2c(c1)CN(C(=O)c1ccc(CSC)o1)CC2 | 57% | -10% | 5% | 45µM*
c1ccc(C(CN2CCOCC2)c2ccccc2)cc1 | 5% | -8% | 4% | -2%
O=C(N/N=C/c1ccc(N2CCOCC2)o1)c1ccccc1[N+](=O)[O-] | 7% | ? | -15% | 8.9µM*
c1ccc(-c2noc(-c3ccc4c(c3)OCO4)n2)cc1 | 5% | -15% | 14µM* | ·
CO/N=C(/COc1ccc(F)cc1)c1ccc(OC)cc1 | 2% | -2% | 9% | 25µM*
CCc1ccc(NC(=O)CN2C(=O)C(=O)c3ccccc32)cc1 | · | 6% | 27% | 11%
Cc1c(C(=O)OCCOc2ccccc2)[nH]c2c1C(=O)CC(c1ccccc1Cl)C2 (stereo not drawn) | · | 2% | ? | 1%
Cc1ccc(Cl)cc1N1CCN(C(=O)c2ccc3nc(N4CCC(C)CC4)sc3c2)CC1 | · | -12% | ? | -4%
CSc1ccccc1OCc1cc(C(=O)N2CCSCC2)no1 | -4% | -10% | 0% | 0%
CCOC(=O)c1c(-c2ccc(OC)cc2)oc2ccc(OCc3ccc(Br)cc3)cc12 | · | -2% | -11% | -2%
Cc1ccc(-n2c(Cl)c(Cl)nc(Cl)c2=O)cc1 | 10µM* | 4% | 7.1µM* | 0.79µM*
O=C(O)c1cccc(N/N=C/c2ccc(-c3ccccc3)cc2)c1 | -7% | -3% | 14µM* | 0%
CCOC(=O)c1cnc(-n2nc(C)cc2C)nc1NC | -2% | -5% | 46% | -3%
NC(=O)N\N=C/C=C/C=C/c1ccc(F)cc1 | 5% | -2% | 3% | 25µM*
Cc1ccc(NC(=O)/C=C/c2ccco2)cc1F | · | -3% | 11% | 14µM*
CC(=O)Nc1cc2c(cc1NC(=O)Cn1nc(-c3ccccc3F)ccc1=O)OCCO2 | -1% | 7% | -23% | 45µM*
Cc1ccc(C(=O)c2ccc([N+](=O)[O-])cc2)cc1 | -15% | -10% | · | -4%
